Assay outcomes as filed in PubChem.
This is a sample that favours compounds with a hit; in the whole collection about 4% have one here.
Wnt bcat act – Wnt/beta-catenin pathway activators, primary screen, cell-based, plate reader, single point | Wnt/beta-catenin reporter cell assay, activator | activation, % at 9.35 µM | actives 1.2% (n = 300,000) | AID 743398, 2014; in the data active means activation above about 30%, passing the limit was not always enough; inconclusive means no clear call, values can overlap the other calls;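 further: 0% = neutral control wells and 100% = positive control wells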
MITF act – activators of MITF-driven TRPM1 promoter reporter, primary screen, cell-based, SK-MEL-5, luciferase, single point | SK-MEL-5 TRPM1-promoter luciferase, 24 h; % of positive control, neutral wells = 0 | activation, % at 12.5 µM | actives 0.75% (n = 300,000) | AID 588334, 2011;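 active means mean activation of at least 80% with every replicate also reaching 80%; inconclusive means mean reaches 80% but some replicate falls short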;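 further: 0% = neutral control wells and 100% = parthenolide positive control wells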
EBV LMP1 NFkB – EBV LMP1-driven NF-kappaB luciferase reporter inhibitors, primary screen, cell-based, luminescence, single point. LMP1-induced NF-kappaB luciferase reporter cells. actives 0.69% (n = 350,000). inhibition, % at 12.5 µM. AID 504558, 2011; in the data active means inhibition above about 41%; inconclusive means no clear call, values can overlap the other calls;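 further: 0% = neutral control wells and 100% = reference inhibitor control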
esBAF inh – Bmi1 luciferase reporter increase in mESCs, primary screen, esBAF inhibitor project, mouse ES cells, Bmi1 luciferase knock-in, single point | 24 h; 100% = twice the neutral-well signal | reporter increase, % at 12.5 µM | actives 2% (n = 350,000) | AID 602393, 2012; in the data active means activation above about 40%; inconclusive means no clear call, values can overlap the other calls;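 further: 0% = median of the plate's neutral control wells and 100% = double that signal; a rise in the Bmi1 reporter signal indicates esBAF inhibition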
MITF TRPM1 inh – inhibitors of MITF-dependent TRPM1 promoter reporter, primary screen, cell-based, SK-MEL-5, single point, luciferase | inhibition, % at 12.5 µM | SK-MEL-5 TRPM1 promoter luciferase, 24 h | AID 488899, 2010 | actives 0.83% (n = 330,000);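 active means mean inhibition across replicates of 60% or more, whatever share of single replicates reaches that level; inconclusive means some that reach 60%, reason not given; inactive means mean inhibition across replicates below 60%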
C2C12 statin – suppressors of statin myotoxicity in C2C12 myotubes, primary screen, cell-based, single point, plate reader; rescue of ATP level, % at 7.49 µM; actives 0.78% (n = 330,000); C2C12 myotubes + simvastatin, ATP luminescence, 48 h; scaled: DMSO 0, geranylgeraniol control 100;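 active means mean ATP rescue above about 67%, or every replicate alone reaching that limit, limit read from the data, passing the limit was not always enough; inconclusive means no clear call, values can overlap the other calls; inactive means mean under the limit and some replicate under it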;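 further: myotubes were challenged with 10 µM simvastatin during compound exposure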
Active calls of the source: *; ? = inconclusive; / = not tested or not shown.

SMILES	Wnt bcat act	MITF act	EBV LMP1 NFkB	esBAF inh	MITF TRPM1 inh	C2C12 statin
CCOC(=O)c1cnc(SCc2ccccc2)nc1N	/	107*	-40	79*	-103	-15
CCc1ccc(CCC(=O)Nc2nc(CC(C)=O)ns2)o1	4	1	-16	-7	0	-11
CC(C)C(=O)Nc1nc(-c2ccccc2)ns1	-5	135*	-25	56*	-127	3
O=C1C=C(c2ccc(C(=O)O)cc2)C[C@@H](c2ccc(F)cc2)C1	14	48	-7	45*	-55	1
CCSc1nnc(NC(=O)Cn2cnc3c2c(=O)n(C)c(=O)n3C)s1	1	-22	7	/	22	/
COCCCNC(=O)CC1C[C@H](C(=O)N2CCOCC2)[C@@]2(C)c3[nH]c4ccccc4c3CCN2C1=O (stereo not given in full)	-3	-8	-7	-1	9	-9
CCN1/C(=C/c2sc(-c3ccccc3C)c[n+]2C)Sc2ccccc21	-2	-85	23	/	86*	/
C[C@@H]1CN([C@H](C)CO)C(=O)Cc2cc(NC(=O)Nc3ccc4c(c3)OCO4)ccc2O[C@@H]1CN(C)Cc1ccc(Cl)c(Cl)c1	/	/	/	3	/	15
Fc1ccccc1Cn1nnc(-c2ccc3c(c2)OCO3)n1	71*	67	-36	22	-72	11
CCOc1cccc(/C=C(/C#N)c2nc3ccccc3[nH]2)c1OCC(=O)O	0	9	1	9	-4	12
CNS(=O)(=O)c1ccc(NCC2COc3ccccc3O2)c([N+](=O)[O-])c1 (stereo not given)	/	15	-8	44*	-12	-6
C[C@H](CO)N1C[C@H](C)[C@H](CN(C)Cc2ccc3c(c2)OCO3)Oc2ccc(N(C)C)cc2CC1=O	/	/	/	1	/	-28
Cc1ccc2nc(-c3ccccc3)nn2c1	-1	-41	64*	-70	42	-22
C/C(=N\NC(=O)c1ccccc1Cl)c1ccccn1	15	-58	14	0	57	37
COc1ccc(/C=N/NC(=O)CSCC(=O)Nc2ccccc2)cc1	13	8	-30	7	-9	-1
CC(=O)Nc1ccc(C2=NN(c3ccccc3)C(c3cccs3)C2)cc1 (stereo not given)	5	9	3	/	-8	/
CCOc1cc(CNC(=O)CN2C(=O)c3ccccc3S2(=O)=O)ccc1OC	-4	-6	-1	-4	4	13
O=c1c2c([nH]c3ccccc13)CCCC2	/	10	7	-5	-10	98*
C/C(=N/OCO/N=C(\C)c1ccccc1)c1ccccc1	3	-8	-7	/	10	/
COc1cc(/C=N/N=C(\N)c2nonc2N)ccc1O	18	53	0	/	-108	/
COc1ccc2sc(NC(=O)CC(C)C)nc2c1	57*	?	-25	40	-92	-21
CCN(CC)CCNC(=O)c1ccc(NC(=O)c2cn(-c3ccc(F)cc3)nc2-c2cccc(OC)c2)cc1	-5	-96	-10	0	98*	-15
COc1cc(OC)cc(C(=O)O/N=C(\N)c2cccc(C)c2)c1	5	52	-6	29	-46	-2
O=C1c2ccccc2/C(=C\c2ccc3[nH]ccc3c2)N1c1ccccc1	26	26	-2	45*	-21	-6
Oc1c(C(Nc2cccc(C(F)(F)F)c2)c2ccncc2)ccc2cccnc12 (stereo not given)	53*	-65	53*	/	65*	/
SMILES	Wnt bcat act	MITF act	EBV LMP1 NFkB	esBAF inh	MITF TRPM1 inh	C2C12 statin
O=C(CN1C(=O)c2ccccc2S1(=O)=O)c1ccc(F)c(F)c1	10	-11	46*	/	12	/
COc1ccc(-c2nc(CCNS(=O)(=O)c3ccc4c(c3)OCCO4)cs2)cc1	-1	/	4	10	/	-9
CC1(C)CC(=O)C=C(c2ccc(-c3ccccc3)cc2)C1	27	142*	-37	74*	-141	-18
CC(C)Oc1ccc(C(CCNCc2ccc(O)cc2)c2ccccc2)cc1 (stereo not given)	0	-86	4	-18	86*	-66
O=C(Nc1sc2c(c1C(=O)O)CCCCC2)c1cccs1	12	31	37	/	-41	/
CNc1ccccc1-n1ccc(-c2ccccc2)n1	/	21	-24	60*	-18	-4
O=[N+]([O-])/C=C\c1ccc(N2CCOCC2)cc1	4	-72	?	/	74*	/
Cc1ccc(Cl)cc1N1CCN(C(=O)Cc2csc(Nc3nc(=S)[nH]c4ccccc34)n2)CC1	-4	-33	-50	/	32	/
Cc1onc(-c2ccccc2)c1C(=O)Nc1ccccc1N1CCOCC1	-8	/	7	7	6	6
Cc1nnsc1S(=O)c1ccc(Cl)cc1 (stereo not given)	-2	-12	-15	-3	9	34
Cc1ccc2cc3c(N)c(C(=O)N4CCOCC4)sc3nc2c1	59*	11	-6	/	-13	/
CCOCCCNC(=O)c1ccc(/C=C2\Oc3ccccc3N(C)C2=O)cc1	2	20	-2	72*	-20	-1
O=C(c1cc(-c2ccc(F)cc2)on1)N1CCOCC1	0	/	-8	1	-120	9
COc1ccccc1NC(=O)Nc1nnc(C(C)C)s1	/	?	-6	/	-84	/
Cc1ccc(Nc2ncc3c(n2)CC(c2ccco2)CC3=O)c(C)c1 (stereo not given)	-5	10	0	54*	-13	3
N/C(=N\OC(=O)c1ccco1)c1cccnc1	38*	32	-13	/	-31	/
CCc1ccc(CNCc2cccnc2)cc1	/	3	-7	6	-1	114*
CCSc1nc(N)c2c(C)c(C)sc2n1	-4	23	1	/	-24	/
Cc1nnc(NC(=O)c2nc(S(=O)(=O)Cc3ccccc3)ncc2Cl)s1	-4	-35	25	6	35	-9
Cc1cccc(C2NC(=O)c3c(sc(C)c3C)N2)c1O (stereo not given)	/	-9	-18	16	11	1
CC(=O)N1CCN(C(=O)c2ccc(-c3ccccc3Cl)o2)CC1	25	65	-27	47*	-60	0
CCN(CC)S(=O)(=O)c1ccc(NC(=O)CSc2nnc(-c3ccc(F)cc3)o2)cc1	0	-7	1	0	5	-24
CCOC(=O)N1CCN(C(=O)CCCn2c(=S)[nH]c3ccccc3c2=O)CC1	-6	4	9	/	2	/
O=[N+]([O-])c1ccc(-c2cnc(SC(c3ccccc3)c3ccccc3)[nH]2)cc1	-2	0	8	/	0	/
Cc1ccc(C(C)C)cc1OCC(=O)NCCCn1ccnc1	-3	-12	-2	/	12	-5
Cc1cc(Cl)ccc1OCC(=O)OCC(=O)Nc1cccnc1Cl	-1	2	2	-5	3	-3
